ChEMBL document CHEMBL3988442, “University of Dundee, Small-Polar-MMV Screening Library” (2021)

Molecular target: T1, Aspartate--tRNA(Asp/Asn) ligase (Mycobacterium tuberculosis (strain ATCC 25618 / H37Rv)) (UniProt P9WFW3); further: in the data most compounds retested in dose-response had high values
T1 sequence (whole entry): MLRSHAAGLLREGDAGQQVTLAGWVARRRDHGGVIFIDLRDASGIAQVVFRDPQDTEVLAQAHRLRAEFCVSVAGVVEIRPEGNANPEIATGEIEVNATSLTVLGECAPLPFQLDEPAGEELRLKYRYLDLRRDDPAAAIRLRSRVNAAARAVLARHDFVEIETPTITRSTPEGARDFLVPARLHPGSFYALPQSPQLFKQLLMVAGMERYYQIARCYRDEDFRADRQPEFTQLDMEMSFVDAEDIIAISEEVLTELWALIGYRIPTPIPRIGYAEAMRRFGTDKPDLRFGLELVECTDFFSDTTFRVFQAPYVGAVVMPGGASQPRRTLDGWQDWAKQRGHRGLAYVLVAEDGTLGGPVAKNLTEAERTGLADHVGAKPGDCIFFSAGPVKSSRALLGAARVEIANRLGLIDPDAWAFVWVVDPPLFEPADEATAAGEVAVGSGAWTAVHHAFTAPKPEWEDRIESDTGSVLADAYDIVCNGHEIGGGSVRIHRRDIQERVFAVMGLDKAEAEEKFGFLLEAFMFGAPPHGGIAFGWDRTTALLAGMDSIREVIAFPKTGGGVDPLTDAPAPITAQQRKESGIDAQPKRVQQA
Test: Assay for Asp RNA synthetase-1 from Mycobacterium tuberculosis
Type: functional
Parameters: scale not given: direction of the effect not stated beside the values
Details: 30 µM

SMILES | Percent Effect
COCC(=O)N1CCC(c2nc3ccc(-c4ccccc4)cn3n2)CC1 | -2.8%
Cc1cc(=O)n2ncnc2n1CC(O)c1cc(F)ccc1F (stereo not given) | 3.44%
CCNC(=O)N1CCCCC1CCNS(C)(=O)=O (stereo not given) | -3.62%
CN(Cc1nc(C2CC2)no1)C1CCCN(c2cccnn2)C1 (stereo not given) | -4.8%
CC(NC(=O)CCCOc1ccccc1)c1nnc2n1CCCCC2 (stereo not given) | 4.5%
NC(=O)NCCC(=O)NCc1cccnc1N1CCc2ccccc2C1 | -1.71%
O=C(CCc1nc2cccnc2[nH]1)NCc1cccnc1 | -0.232%
N#Cc1ccc(C(=O)N2CC[C@H]3[C@@H]2CCC(=O)N3c2cccnc2)cc1 | 2.4%
CN1CCCN(C(=O)c2ccc3c(c2)nc(N2CCOCC2)n3C)CC1 | -3.09%
CN(CC(=O)N(C)C1CCCCC1)C1CCc2ccccc21 (stereo not given) | 0.433%
CCn1nc2c(cc1=O)CN(Cc1nc(N)c3ccccc3n1)CC2 | 1.61%
COc1ccc(C)cc1CN1CCCC1c1noc(C2CC2)n1 (stereo not given) | -4.34%
CC(C)c1nc(CN(C)CC2CCN(CCO)CC2)no1 | 3.25%
CCc1nc(C(=O)NCc2ccc(N3CCNC(=O)C3)c(F)c2)c[nH]1 | 2.49%
CCc1nc2n(n1)CC(Nc1cc(C)nc3ncnn13)CC2 (stereo not given) | -4.28%
COC(=O)c1ccc2ccn(CC3CCNC3)c(=O)c2c1 (stereo not given) | 3.08%
CC(C)CCc1noc(CN2CCCN(C(=O)c3ccco3)CC2)n1 | -1.32%
Nc1nc(C2CCN(C(=O)c3cncs3)CC2)cs1 | -0.134%
CCc1nnsc1C(=O)NC1CCN(c2ccccn2)CC1 | -5.57%
CN(Cc1nccs1)c1nc(-c2ccccn2)nc2c1CCNCC2 | 2.26%

Molecular target: Shiga toxin 2 (Escherichia coli O157:H7) (UniProt P09385+P09386)
Test: E. coli 0.157:H7 Shiga Toxin SOP - stx2 screening assay
Type: functional
Parameters: scale not given: direction of the effect not stated beside the values
Details: 30 µM

SMILES | Percent Effect
CCOc1nc2cccnc2n(CC(=O)NCCOC)c1=O | -9.03%
COCCCNc1nccc(-c2c[nH][nH]c2=O)n1 | -55.9%
Cc1cc(C)cc(NS(=O)(=O)c2cc3c(c(C(=O)O)c2)OCCO3)c1 | -24.3%
O=C1CC(c2ccncc2)C2(CCN(CCO)CC2)N1 (stereo not given) | -4.07%
CCCNC(=O)CN1CCC(C(=O)Nc2cnn(CC)c2)CC1 | 20.3%
CC(C)(C)c1cn2nc(N3CCC[C@@H]3CO)sc2n1 | -8.45%
CCc1noc(C)c1C(=O)N1CCCC1c1c(C)nn(C)c1OC (stereo not given) | 5.57%
CCOc1cccc2c1OCC(C(=O)NS(=O)(=O)Cc1ccccc1)=C2 | 23.7%
CCn1cc(CN(C)S(=O)(=O)c2ccc(Cl)cc2)cn1 | -34%
CCc1nc(CN(Cc2cccs2)CC2CCCO2)no1 (stereo not given) | 15%
COc1ccccc1CNC(=O)N1CCCC(c2nncn2C)C1 (stereo not given) | 25.8%
CCOCC1CN(S(C)(=O)=O)Cc2cnn(C)c21 (stereo not given) | -35.8%
CC(Cc1ccco1)NC(=O)Nc1ccc(S(C)(=O)=O)nc1 (stereo not given) | -17.3%
CNC(=O)C1(CCCc2ccncc2)CCCN1 (stereo not given) | 1.85%
Cc1nn(-c2ccccc2)nc1C(=O)N1CCCC1c1cnn(C)c1 (stereo not given) | 18.4%
CCn1cc(NC(=O)NCc2ccc(CN3CCOCC3)cc2)cn1 | -35.1%
CCCN(C(=O)COC)c1nc2c(s1)CCc1c-2cnn1C | -37.9%
CNC(=O)C1CCN(C(=O)c2ccn(-c3ccc(F)cc3)n2)CC1 | 7.26%
CCCC(=O)N1CCC(O)(Cn2c(CC)nc3ccccc3c2=O)CC1 | 0.775%
CN1CC(=O)N(c2ccsc2)CC12CCN(C(=O)c1ccccc1)C2 (stereo not given) | -3.66%

SMILES | Percent Effect
COCC(=O)N1CCC(c2nc3ccc(-c4ccccc4)cn3n2)CC1 | -19.6%
Cc1cc(=O)n2ncnc2n1CC(O)c1cc(F)ccc1F (stereo not given) | 1.57%
CCNC(=O)N1CCCCC1CCNS(C)(=O)=O (stereo not given) | 4.69%
CN(Cc1nc(C2CC2)no1)C1CCCN(c2cccnn2)C1 (stereo not given) | 0.986%
CC(NC(=O)CCCOc1ccccc1)c1nnc2n1CCCCC2 (stereo not given) | 19.8%
NC(=O)NCCC(=O)NCc1cccnc1N1CCc2ccccc2C1 | 6.61%
O=C(CCc1nc2cccnc2[nH]1)NCc1cccnc1 | -44%
N#Cc1ccc(C(=O)N2CC[C@H]3[C@@H]2CCC(=O)N3c2cccnc2)cc1 | -9.02%
CN1CCCN(C(=O)c2ccc3c(c2)nc(N2CCOCC2)n3C)CC1 | -5.95%
CN(CC(=O)N(C)C1CCCCC1)C1CCc2ccccc21 (stereo not given) | 34.7%
CCn1nc2c(cc1=O)CN(Cc1nc(N)c3ccccc3n1)CC2 | 15.6%
COc1ccc(C)cc1CN1CCCC1c1noc(C2CC2)n1 (stereo not given) | -3.88%
CC(C)c1nc(CN(C)CC2CCN(CCO)CC2)no1 | -7.83%
CCc1nc(C(=O)NCc2ccc(N3CCNC(=O)C3)c(F)c2)c[nH]1 | -51.1%
CCc1nc2n(n1)CC(Nc1cc(C)nc3ncnn13)CC2 (stereo not given) | 2.96%
COC(=O)c1ccc2ccn(CC3CCNC3)c(=O)c2c1 (stereo not given) | -45.4%
CC(C)CCc1noc(CN2CCCN(C(=O)c3ccco3)CC2)n1 | -9.12%
Nc1nc(C2CCN(C(=O)c3cncs3)CC2)cs1 | -3.12%
CCc1nnsc1C(=O)NC1CCN(c2ccccn2)CC1 | -24.7%
CN(Cc1nccs1)c1nc(-c2ccccn2)nc2c1CCNCC2 | -12.4%
